Compound activity from PubChem BioAssay.
Pyk2 oligo antag: antagonists of Pyk2 self-association, primary screen, Q293 cells, FERM NanoBiT luminescence, HTS. Protein-tyrosine kinase 2-beta (Homo sapiens), Q14289. active compounds read low. z-score (the deposit names both 25 µM and 10 µM). 99,000 compounds, 0.83% hits. AID 1347419, 2020;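 active = Z-score of -3 or lower, scaled per plate to the spread of control and sample wells; inactive = z-score above -3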;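 also: negative z-score means lost luminescence so less FERM oligomerization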
CYP2C19 inh: blockers of cytochrome P450 2C19 activity – biochemical, luminescence, ADME assay, primary screen. CYP2C19 Supersomes, luciferin-H EGE luminescence, 30 min. inhibition, % at 5 µM. 96,000 compounds, 21% hits. AID 778, 2007;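 active = CYP2C19 inhibition above a set limit at 5 µM in the primary screen, cut at about 50% in these data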;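 also: plate controls were negative control wells for no effect and 2.5 mM tranylcypromine positive control for full effect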
CYP2C19 act: human CYP2C19 activators, primary screen, biochemical, luminescence. AID 1025, 2008. 96,000 tested, under 10 active. activation factor at 5 µM. recombinant CYP2C19, luciferin-H EGE luminescence; active compounds read high; 0 = fully inhibited enzyme, 1 = untreated enzyme. Cytochrome P450 2C19 (Homo sapiens), P33261;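 active = activation factor of at least 2 at 5 µM in the primary screen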;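 also: 0 = wells with 2.5 mM tranylcypromine and 1 = vehicle-only wells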
Cav3 T inh: Cav3.2 calcium influx blockers – cell-based, Fluo-4 calcium fluorescence, FDSS, MLSMR library, primary screen. Voltage-dependent T-type calcium channel subunit alpha-1H (Homo sapiens), O95180. Cav3.2-expressing cells; active compounds read low. B-score at 10 µM. 100,000 compounds, 4% hits;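 active = single-dose well whose peak fluorescence ratio is a statistical outlier from its plate by either plate-standardised score or position-corrected B-score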
CYP2C9 inhib: blockers of cytochrome P450 2C9 activity – biochemical, luminescence, ADME assay, primary screen. CYP2C9 Supersomes, luciferin-H conversion. inhibition, % at 5 µM. 96,000 compounds, 20% hits. AID 777, 2007;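 active = blocking of liver enzyme CYP2C9 beyond about 50% at 5 µM, limit read from the data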
Target sequence (P11712 whole entry, looked up): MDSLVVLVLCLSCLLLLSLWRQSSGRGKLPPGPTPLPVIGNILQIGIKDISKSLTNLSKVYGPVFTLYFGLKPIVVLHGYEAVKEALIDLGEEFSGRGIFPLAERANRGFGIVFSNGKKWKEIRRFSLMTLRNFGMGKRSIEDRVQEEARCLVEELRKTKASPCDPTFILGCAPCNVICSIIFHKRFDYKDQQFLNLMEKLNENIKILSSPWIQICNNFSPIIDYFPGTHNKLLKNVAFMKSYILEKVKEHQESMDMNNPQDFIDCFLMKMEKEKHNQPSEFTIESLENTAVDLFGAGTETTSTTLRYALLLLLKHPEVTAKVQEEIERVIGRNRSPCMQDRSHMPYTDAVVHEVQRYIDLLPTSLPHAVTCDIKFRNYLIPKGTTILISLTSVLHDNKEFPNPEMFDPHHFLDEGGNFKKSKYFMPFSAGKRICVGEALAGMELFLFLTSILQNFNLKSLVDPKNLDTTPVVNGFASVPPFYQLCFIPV
CYP2C9 activ: human CYP2C9 activators, primary screen, biochemical, luminescence; activation factor at 5 µM; recombinant CYP2C9, luciferin-H conversion; active compounds read high; factor 1 = untreated enzyme, 0 = blocked; 96,000 compounds, 1.4% hits; Cytochrome P450 2C9 (Homo sapiens), P11712;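 active = activation factor of 2 or more for CYP2C9 at a 5 µM dose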;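 also: 0 = sulfaphenazole-blocked wells and 1 = vehicle-only wells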
* hit, by the source's call. The list is a sample of the results.

Cc1nc(NCCCO)c(C#N)c2c1COC(C)(C)C2 was read as Pyk2 oligo antag 1.59, CYP2C19 inh 10.3, CYP2C19 act 0.9, Cav3 T inh -0.539, CYP2C9 inhib 4.9 and CYP2C9 activ 1.
COc1ccc(/C(O)=C2/C(=O)C(=O)N(CCCN(C)C)C2c2ccc(C)o2)cc1Cl (centres undefined) was read as CYP2C19 inh 2.4, CYP2C19 act 1, Cav3 T inh 0.776, CYP2C9 inhib 32.9 and CYP2C9 activ 0.7.
Screening Cc1ccc2nc3c(nc2c1)-c1ccccc1C3=O returned Pyk2 oligo antag 0.14, CYP2C19 inh -6.7, CYP2C19 act 1.1, Cav3 T inh 0.0137, CYP2C9 inhib 4.1 and CYP2C9 activ 1.
For CCCCNS(=O)(=O)c1ccc(OC)c(Cl)c1Cl the results were Pyk2 oligo antag -0.68, CYP2C19 inh 51.5*, CYP2C19 act 0.5, Cav3 T inh -1.26, CYP2C9 inhib -58.6 and CYP2C9 activ 1.6.
`C=CCNS(=O)(=O)c1nc(C)c(Cl)c(C)c1C#N` gave Pyk2 oligo antag 0.08, CYP2C19 inh 16.8, CYP2C19 act 0.8, Cav3 T inh -0.00129, CYP2C9 inhib -11.3 and CYP2C9 activ 1.1.
For COc1ccc(N(CC(=O)Nc2ccccc2C(=O)NCc2ccco2)S(C)(=O)=O)cc1 the results were Pyk2 oligo antag -0.09, CYP2C19 inh 36.1, CYP2C19 act 0.6, Cav3 T inh 0.79, CYP2C9 inhib 84.5* and CYP2C9 activ 0.2.
Screening COc1cccc(-c2nnc3sc(-c4ccccc4)nn23)c1 returned Pyk2 oligo antag -0.14, CYP2C19 inh 11.9, CYP2C19 act 0.9, Cav3 T inh -0.000926, CYP2C9 inhib -0.2 and CYP2C9 activ 1.
`Cc1ccc(C2C(C(=O)c3sc(-c4ccccc4)nc3C)=C(O)C(=O)N2CCN(C)C)o1` (centres undefined) gave Pyk2 oligo antag -0.33.
Screening CCn1ncc(Br)c1C(=O)Nc1nccs1 returned Pyk2 oligo antag -0.28, CYP2C19 inh 27.9, CYP2C19 act 0.7, Cav3 T inh -0.0186, CYP2C9 inhib 32.7 and CYP2C9 activ 0.7.
Screening CCOC(=O)C1CCCN(CCC(=O)Nc2ccccc2)C1 (centres undefined) returned Pyk2 oligo antag 0.39, CYP2C19 inh 14.5, CYP2C19 act 0.9, Cav3 T inh 1.96, CYP2C9 inhib 7.6 and CYP2C9 activ 0.9.
`Cc1cc(=O)oc(C)c1C(=O)NCCCN1CCN(c2ccccc2F)CC1` gave Pyk2 oligo antag 0.75, CYP2C19 inh 8.4, CYP2C19 act 0.9, Cav3 T inh 1.03, CYP2C9 inhib 63.6* and CYP2C9 activ 0.4.
COc1cc([C@H]2[C@@H]3CCCC[C@]3(O)CCN2Cc2ccccc2F)ccc1O was read as Pyk2 oligo antag -0.35, CYP2C19 inh 82.6*, CYP2C19 act 0.2, Cav3 T inh 0.185, CYP2C9 inhib 37.3 and CYP2C9 activ 0.6.
`Cc1ccc(CNC(=O)c2ccc(Br)o2)cc1` gave Pyk2 oligo antag 0.49, CYP2C19 inh 35.0, CYP2C19 act 0.7, Cav3 T inh 0.0231, CYP2C9 inhib 4.1 and CYP2C9 activ 1.
For Cc1ccc(OCc2ccc(C(=O)Nc3nc4ccccc4n3Cc3ccccc3)o2)c([N+](=O)[O-])c1 the results were Pyk2 oligo antag 0.79, CYP2C19 inh 21.2, CYP2C19 act 0.8, Cav3 T inh -2.27, CYP2C9 inhib 63.0* and CYP2C9 activ 0.4.
`CCCn1c(=O)c2ccccc2n2c(SCCOc3ccc(Cl)cc3)nnc12` gave Pyk2 oligo antag 0.72, CYP2C19 inh 17.2, CYP2C19 act 0.8, Cav3 T inh 0.0694, CYP2C9 inhib -4.3 and CYP2C9 activ 1.
For CCN(CC)CCCN(Cc1cc2cc(OC)c(OC)cc2[nH]c1=O)C(=O)Nc1ccccc1 the results were Pyk2 oligo antag 0.38, CYP2C19 inh 9.0, CYP2C19 act 0.9, Cav3 T inh 0.113, CYP2C9 inhib -2.2 and CYP2C9 activ 1.
NC(=O)c1cc(Cl)cn(-c2ccccc2)c1=O was read as CYP2C19 inh -25.3, CYP2C19 act 1.3, Cav3 T inh 0.0417, CYP2C9 inhib -26.0 and CYP2C9 activ 1.3.
CCN(CC)S(=O)(=O)c1ccc(-c2nnc(SCC(=O)N3CCc4ccccc43)o2)cc1 was read as Pyk2 oligo antag 0.7, CYP2C19 inh 16.9, CYP2C19 act 0.8, Cav3 T inh -0.227, CYP2C9 inhib 65.6* and CYP2C9 activ 0.3.
